Compounds without any hit were thinned out: in the full panel of roughly 79,000, 15% have a hit. Activity calls are given as the source filed them. No stated cut-off is given here; in the data, active means growth inhibition above about 70%; inactive means the rest.
Assay: NCI Yeast Anticancer Drug Screen. Data for the rad50 strain (AID 155);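 further: 0% = growth of vehicle-only cultures of the same strain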
Details: S. cerevisiae rad50 strain growth inhibition; at 50.0 µM; hits give high values
How it was run: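 Vehicle-treated cultures provide the reference for the growth inhibition reported for compound-exposed, repair-deficient yeast.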

Compound	growth inhibition
C[N+](C)(C)C12CCCC1S(=O)(=O)C2 (stereo not given)	4.95% (inactive)
CCc1nc(N)nc(N)c1-c1ccc(Cl)c(NC(C)=O)c1	8.9% (inactive)
Nc1nc(Cl)cc(NCC(O)CO)n1 (stereo not given)	7.55% (inactive)
NCCC(=O)NCCSSCCNC(=O)CCN	-8.45% (inactive)
COC(=O)OC(C#N)c1cccc([N+](=O)[O-])c1 (stereo not given)	15.8% (inactive)
O=C1S/C(=C2\C(=O)N(CN3CCCCC3)c3ccc(Br)cc32)C(=O)N1CN1CCCCC1	37.4% (inactive)
c1ccc2c(c1)ncc1cc3c(cc12)[nH]c1ccccc13	40.9% (inactive)
CC1CN(c2ccc(Cl)cc2)CC(C)(C)OC(=O)O1 (stereo not given)	-12.2% (inactive)
CC(C)(C)CC(C)(C)c1c(O)cc(O)cc1Cl	99% (active)
CCOC(=O)Nn1c(C)nnc1CC#N	-3.05% (inactive)
N=c1oc2ccc([N+](=O)[O-])cc2cc1C(=O)NCc1ccccc1	11.3% (inactive)
CCNC(=O)NCCN1CCOCC1	-3.55% (inactive)
O=C1CSC(/C(=C/c2ccccc2)c2nc3ccccc3[nH]2)=N1	6.65% (inactive)
COc1ccc(N(C)S(=O)(=O)c2ccccc2)cc1	15.1% (inactive)
COC(=O)CC1(CC(=O)O)SCCS1	-13.6% (inactive)
CCOC(=O)C(=CC(CC)CC)C(=O)OCC	8.7% (inactive)
CC(=O)ON(C(=O)c1ccccc1)c1ccccc1	-1.7% (inactive)
CCCCCCCCSC(SCCCCCCCC)=C1C(=O)N(c2ccccc2)N=C1C	-5.9% (inactive)
CCNC(=S)NCCc1c[nH]c2ccccc12	-57% (inactive)
O=C(CSc1nnc(Cc2ccccc2)o1)Nc1cccc([N+](=O)[O-])c1	20.6% (inactive)

Compound	growth inhibition
C/C(=N\NC(N)=S)c1cc(C)c(C)cc1C	34.3% (inactive)
CCSc1cccc(C(=O)O)c1	-23.1% (inactive)
NC(=S)N/C=C(/c1ccc(Cl)cc1Cl)S(=O)(=O)Cc1ccc(Cl)cc1Cl	6.85% (inactive)
C=C(C)C1Cc2c(cc(O)c3c(=O)c4c(oc23)C(O)Oc2cc(OC)c(OC)cc2-4)O1 (stereo not given)	9.15% (inactive)
CCCCNc1ccc(Cl)cc1	0.75% (inactive)
O=C1CSC(c2cccnc2)N1CCN1C(=O)CSC1c1cccnc1 (stereo not given)	3.75% (inactive)
Cc1[nH]c(=O)nc(CC(O)(c2ccccc2)c2ccccc2)c1-c1ccccc1	-31.6% (inactive)
C[Si](C)(C)OC=C1CCCCC1	12.1% (inactive)
N#CCC(=O)N/N=C/c1ccccc1	8.3% (inactive)
Cc1c(C(=O)CC(=O)C(=O)Nc2c(C(C)C)cccc2C(C)C)[n+](=O)c2ccccc2n1[O-]	35.6% (inactive)
CC(C)(C(=O)Cc1ccccc1)c1ccccc1	-29.5% (inactive)
Cc1nnc2n(c1=O)CCCN2C	-0.35% (inactive)
CC1(C)C2CCC1(C)C(NC(N)=O)C2 (stereo not given)	-10% (inactive)
CCOC1CCC(C(=O)CC)C(C#N)(C#N)C1(C#N)C#N (stereo not given)	22.6% (inactive)
NS(=O)(=O)c1ccc(NC(=S)/N=C/c2c(O)c3ccccc3oc2=O)cc1	6.2% (inactive)
CC(c1ccccc1)C(C)c1ccccc1 (stereo not given)	12.7% (inactive)
Cc1cccc(Cl)c1NC(=O)c1cccc([N+](=O)[O-])c1	0.15% (inactive)
CCCCCCCN1C=CCC(S(=O)(=O)N2CCOCC2)=C1	-15.7% (inactive)
CCc1cnc(N)nc1N	-0.6% (inactive)
O=[N+]([O-])C(/C=N/Nc1ccccc1)/C=N/Nc1ccccc1	-5.95% (inactive)

Assay: NCI Yeast Anticancer Drug Screen. Data for the mec2-1 strain (AID 157)
Details: S. cerevisiae mec2-1 strain, at 50.0 µM, hits give high values
How it was run: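 Using mec2-1 yeast: add compound, measure growth, express inhibition versus vehicle-treated cultures.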

Compound	growth inhibition
C[N+](C)(C)C12CCCC1S(=O)(=O)C2 (stereo not given)	4.25% (inactive)
CCc1nc(N)nc(N)c1-c1ccc(Cl)c(NC(C)=O)c1	-3.6% (inactive)
Nc1nc(Cl)cc(NCC(O)CO)n1 (stereo not given)	2.35% (inactive)
NCCC(=O)NCCSSCCNC(=O)CCN	11% (inactive)
COC(=O)OC(C#N)c1cccc([N+](=O)[O-])c1 (stereo not given)	8.8% (inactive)
O=C1S/C(=C2\C(=O)N(CN3CCCCC3)c3ccc(Br)cc32)C(=O)N1CN1CCCCC1	-2.9% (inactive)
c1ccc2c(c1)ncc1cc3c(cc12)[nH]c1ccccc13	7.5% (inactive)
CC1CN(c2ccc(Cl)cc2)CC(C)(C)OC(=O)O1 (stereo not given)	-16.1% (inactive)
CC(C)(C)CC(C)(C)c1c(O)cc(O)cc1Cl	99.3% (active)
CCOC(=O)Nn1c(C)nnc1CC#N	-2.4% (inactive)
N=c1oc2ccc([N+](=O)[O-])cc2cc1C(=O)NCc1ccccc1	-0.9% (inactive)
CCNC(=O)NCCN1CCOCC1	-8% (inactive)
O=C1CSC(/C(=C/c2ccccc2)c2nc3ccccc3[nH]2)=N1	-1.75% (inactive)
COc1ccc(N(C)S(=O)(=O)c2ccccc2)cc1	-8.9% (inactive)
COC(=O)CC1(CC(=O)O)SCCS1	4.3% (inactive)
CCOC(=O)C(=CC(CC)CC)C(=O)OCC	-18.4% (inactive)
CC(=O)ON(C(=O)c1ccccc1)c1ccccc1	0.95% (inactive)
CCCCCCCCSC(SCCCCCCCC)=C1C(=O)N(c2ccccc2)N=C1C	-12.3% (inactive)
CCNC(=S)NCCc1c[nH]c2ccccc12	-3.55% (inactive)
O=C(CSc1nnc(Cc2ccccc2)o1)Nc1cccc([N+](=O)[O-])c1	5.1% (inactive)

Compound	growth inhibition
C/C(=N\NC(N)=S)c1cc(C)c(C)cc1C	5.55% (inactive)
CCSc1cccc(C(=O)O)c1	-2.9% (inactive)
NC(=S)N/C=C(/c1ccc(Cl)cc1Cl)S(=O)(=O)Cc1ccc(Cl)cc1Cl	-6.7% (inactive)
C=C(C)C1Cc2c(cc(O)c3c(=O)c4c(oc23)C(O)Oc2cc(OC)c(OC)cc2-4)O1 (stereo not given)	-0.95% (inactive)
CCCCNc1ccc(Cl)cc1	-5.4% (inactive)
O=C1CSC(c2cccnc2)N1CCN1C(=O)CSC1c1cccnc1 (stereo not given)	4.15% (inactive)
Cc1[nH]c(=O)nc(CC(O)(c2ccccc2)c2ccccc2)c1-c1ccccc1	-38.1% (inactive)
C[Si](C)(C)OC=C1CCCCC1	-3.95% (inactive)
N#CCC(=O)N/N=C/c1ccccc1	-27.1% (inactive)
Cc1c(C(=O)CC(=O)C(=O)Nc2c(C(C)C)cccc2C(C)C)[n+](=O)c2ccccc2n1[O-]	39.5% (inactive)
CC(C)(C(=O)Cc1ccccc1)c1ccccc1	-21.4% (inactive)
Cc1nnc2n(c1=O)CCCN2C	6.2% (inactive)
CC1(C)C2CCC1(C)C(NC(N)=O)C2 (stereo not given)	6.45% (inactive)
CCOC1CCC(C(=O)CC)C(C#N)(C#N)C1(C#N)C#N (stereo not given)	13.7% (inactive)
NS(=O)(=O)c1ccc(NC(=S)/N=C/c2c(O)c3ccccc3oc2=O)cc1	-4.45% (inactive)
CC(c1ccccc1)C(C)c1ccccc1 (stereo not given)	-10.2% (inactive)
Cc1cccc(Cl)c1NC(=O)c1cccc([N+](=O)[O-])c1	40.6% (inactive)
CCCCCCCN1C=CCC(S(=O)(=O)N2CCOCC2)=C1	-7.75% (inactive)
CCc1cnc(N)nc1N	4.75% (inactive)
O=[N+]([O-])C(/C=N/Nc1ccccc1)/C=N/Nc1ccccc1	-8.3% (inactive)

— PubChem BioAssay (NCI)
